# The list is not random: actives were taken first. Their share in the collection is about 18%.
# GCN5L2 inh – qHTS Assay for Inhibitors of GCN5L2 | actives 0.21% (n = 390,000) | Potency, µM (titrated, usually from 58.9 µM), for the others: at the top dose activity change, negative = inhibition, most hits filed as inhibitors | GCN5L2 HAT assay, ThioGlo1 CoA-SH fluorescence | Histone acetyltransferase KAT2A (Homo sapiens), Q92830 | AID 504327, 2011
#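 Titration-based screen in which CoA formation is detected via maleimide probe ThioGlo1 (50uM) turning fluorescent on thiol reaction; substrates H3(1-25) 75uM and acetyl-CoA 70uM, GCN5L2 20nM, 20 min incubation at room temperature.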
# DT40 TDP1 no CPT – qHTS for Inhibitors of human tyrosyl-DNA phosphodiesterase 1 (TDP1): qHTS in cells in absence of CPT; DT40 Tdp1-/- hTDP1 cells, no CPT, ATP luminescence, 48 h; Potency, µM (highest dose often 46.2 µM), for the others: top-dose activity change, negative = growth inhibition, hits mostly inhibitors; actives 15% (n = 420,000); AID 686978, 2013; also: nearly all actives have a fitted effect of over 55% in size
#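 Cells were dispensed at 400 per well, compounds added by pin tool, plates incubated ≥48 hr at 37 °C, then CellTiter-Glo added for 30 min at room temperature before luminescence reading. Line: DT40 Tdp1-/- complemented with hTDP1; camptothecin omitted.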
# TDP1 inh – qHTS Assay for Inhibitors of Tyrosyl-DNA Phosphodiesterase (TDP1); AID 485290, 2010; recombinant TDP1, AlphaScreen DNA substrate cleavage; Tyrosyl-DNA phosphodiesterase 1 (Homo sapiens), Q9NUW8; actives 0.28% (n = 350,000); Potency, µM (highest dose often 130 µM), for inactives: at the highest dose activity change, negative = inhibition, usual class: inhibitors; also: nearly all actives have a fitted effect of over 40% in size
# Target sequence (Q9NUW8 whole entry, looked up): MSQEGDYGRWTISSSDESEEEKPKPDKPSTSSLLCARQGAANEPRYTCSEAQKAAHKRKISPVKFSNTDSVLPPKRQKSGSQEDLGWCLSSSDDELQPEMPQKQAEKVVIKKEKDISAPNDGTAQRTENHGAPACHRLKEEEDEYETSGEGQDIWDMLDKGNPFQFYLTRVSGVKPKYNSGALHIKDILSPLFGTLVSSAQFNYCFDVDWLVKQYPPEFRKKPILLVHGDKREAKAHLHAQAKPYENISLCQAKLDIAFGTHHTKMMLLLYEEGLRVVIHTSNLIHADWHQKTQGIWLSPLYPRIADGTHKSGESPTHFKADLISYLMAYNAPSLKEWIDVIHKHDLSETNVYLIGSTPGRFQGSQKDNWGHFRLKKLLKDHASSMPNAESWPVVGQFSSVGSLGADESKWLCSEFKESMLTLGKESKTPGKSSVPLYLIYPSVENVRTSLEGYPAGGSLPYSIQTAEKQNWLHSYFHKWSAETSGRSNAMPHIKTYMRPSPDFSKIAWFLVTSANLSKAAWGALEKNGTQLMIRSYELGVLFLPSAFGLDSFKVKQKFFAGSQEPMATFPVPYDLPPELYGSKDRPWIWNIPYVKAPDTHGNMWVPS
#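 Signal: AlphaScreen proximity between streptavidin donor and anti-FITC acceptor beads on intact substrate. Reaction: Tdp1 1 nM, substrate 15 nM final, 5 min RT after 15 min compound preincubation.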
# PLK1 PBD inh – qHTS for Inhibitors of PLK1-PDB (polo-like kinase 1 - polo-box domain): Primary Screen; Serine/threonine-protein kinase PLK1 (Homo sapiens), P53350; Plk1 PBD binding of FITC phosphopeptide, fluorescence polarization; Potency, µM, for inactives: max response, negative = inhibition, most hits filed as inhibitors; actives 2.8% (n = 360,000); AID 720504, 2013; also: series mostly up to about 57 µM; nearly all actives have a fitted effect of over 65% in size
# TDP1 cell CPT – qHTS for Inhibitors of human tyrosyl-DNA phosphodiesterase 1 (TDP1): qHTS in cells in presence of CPT | chicken DT40 Tdp1-/-;hTDP1 cells + 20 nM CPT, ATP luminescence, 48 h | Potency, µM (series often up to 46.2 µM), inactives show at the top dose activity change, negative = growth inhibition, hits mostly inhibitors | actives 12% (n = 420,000) | AID 686979, 2013; also: nearly all actives have a fitted effect of over 55% in size
#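 Chicken DT40 Tdp1-/- cells complemented with human TDP1, 400 cells/well, exposed to compounds plus 20 nM camptothecin for at least 48 h at 37 C; viability read as ATP content by CellTiter-Glo luminescence.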
# VDR inh – Inhibitors of the vitamin D receptor (VDR): qHTS | Vitamin D3 receptor (Homo sapiens), P11473 | VDR-SRC2-3 peptide fluorescence polarization, 2 h | Potency, µM, inactives show max response, negative = inhibition, usual class: inhibitors | actives 0.93% (n = 400,000) | AID 504847, 2011
#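 FP read-out; VDR + SRC2-3 coactivator peptide; 23 nl compound by pintool; 2 h RT incubation; reagents held at 4 deg C, protected from light.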
# Active calls of the source: *; ? = inconclusive; . = no result given; [ ] = dose if it differs, or a comment. Calls follow the shape of the dose curve; as a rule, active = well fitted curve in the direction sought with a large enough effect; inconclusive = small, poorly fitted or top-dose-only effect, or another doubt; inactive = no such curve, though single readings can be large; an effect the other way counts as inactive or inconclusive. % is scaled to controls: 0 for no effect and ±100 for the full control effect; potency is read from the fitted curve at half-maximal effect.
SMILES,GCN5L2 inh,DT40 TDP1 no CPT,TDP1 inh,PLK1 PBD inh,TDP1 cell CPT,VDR inh
COCc1ccc(CN2Cc3ccccc3OC(c3ccccc3F)C2)o1 (stereo not given),.,-30%,.,.,4%[9.04 µM],.
C=CCn1c(SCC(=O)c2ccc(CNC(C)=O)o2)nc2scc(C3CC3)c2c1=O,-16%,?,2%,30µM*,?,-15%
Cc1ccc([N+](=O)[O-])cc1N=Nc1c(C)[nH]n(C(N)=S)c1=O,0%,-1%,.,-21%,-8%,-19%
COc1ccc(C2C(=O)N(C3CCCCC3)CC(=O)N2CCc2ccccc2)cc1OC (stereo not given),-10%,-28%,5%,-5%,?,11%
COc1ccc(CNC(=O)Cn2c(SCC(=O)N(C)c3ccccc3)nc3ccccc32)cc1,5%,18µM*,6%,.,?,12%
COc1ccc(-n2nnnc2C2CCN(S(=O)(=O)c3ccc(C)cc3)CC2)cc1,-17%,-76%,2%,.,13µM*,7%
CCc1ccc(CNC(=O)C2CCN(C(=O)N3CC(CC)Oc4ccc(C)cc43)CC2)cc1 (stereo not given),-12%,21µM*,4%,.,21µM*,10%
CC1CCCC(NC(=O)c2cccc(S(=O)(=O)N3CCCCC3)c2)C1C (stereo not given),-4%,?,3%,8%,21µM*,-4%
COc1ccc(-n2c(-c3ccc(Br)cc3)n[nH]c2=S)cc1,-27%,?,.,-9%,?,-18%
O=C(N[C@H]1CCCc2ccccc21)O[C@@H]1C(=O)c2cc(Br)ccc2O[C@H]1c1ccc2c(c1)OCO2,.,.,7%,.,.,0%
CCc1ccc(NS(=O)(=O)c2ccc(-c3cc(C)no3)cc2)cc1,-11%,13µM*,3%,.,13µM*,-5%
CCOc1ccccc1C(=O)OCC(=O)Nc1nnc(-c2ccccc2)o1,-4%,16µM*,6%,-7%,?,-27%
O=C(C1CCC(=O)N(C2CCCCCC2)C1)N1CCN(c2ccccc2Cl)CC1 (stereo not given),-9%,21µM*,3%,0%,?,7%
c1ccc(-c2cc3c(N4CCCC4)ncnc3s2)cc1,-1%,21µM*,5%,-6%,?,11%
Cc1c(C(=O)OCc2ccccc2)[nH]c2c1C(=O)CC(c1ccc(Cl)cc1)C2 (stereo not given),-8%,15µM*,-4%[12.3 µM],.,18µM*,-15%
Cc1ccc(C2CC(=O)C=C(NCc3ccccc3)C2)cc1 (stereo not given),0%,4.6µM*,.,2%,5.2µM*,-9%
Cc1ccc(NC(=S)N/N=C/c2ccc(Cl)c([N+](=O)[O-])c2)cc1,-4%,-6%,7%,1%,10%,-1%
CC(C)c1cc(/C=C(\C#N)C(=O)NCCCc2ccccc2)cc(C(C)C)c1O,-11%,21µM*,11%,.,21µM*,-4%
Cn1c(=O)c2c(nc(NCCNC(=O)c3ccco3)n2Cc2ccccc2)n(C)c1=O,-9%,?,10%,1%,?,-6%
CCCCOc1ccc(/C=C/C2=CC(C)(C)NC(=S)N2)cc1OCC,-5%,13µM*,11%,-21%,?,-20%
Cc1ccc(Cn2c(C(C)Nc3nc(-c4ccc(F)cc4)cs3)nc3cc(C(F)(F)F)ccc32)cc1 (stereo not given),.,?,.,?,21µM*,-18%
Cc1nn(CCCC(=O)NCc2cccc(Cl)c2)c(=O)c2c1sc1ccccc12,-17%,?,-6%,.,?,21%
CCOC(=O)N1CCc2c(sc(NCc3ccc(N(C)C)cc3)c2C(=O)Nc2ccccc2OCC)C1,-5%,8.2µM*,7%,.,?,0%
C[C@@H]1C(=O)NC2=Nc3cccc(Cl)c3CN21,-5%,-29%,9%,.,-27%,-1%
COc1ccc(-n2c(-c3ccc(Br)cc3)c[n+]3c2SC(C)C3)cc1 (stereo not given),2%,1.2µM*,1%,-4%,1.6µM*,-1%
SMILES,GCN5L2 inh,DT40 TDP1 no CPT,TDP1 inh,PLK1 PBD inh,TDP1 cell CPT,VDR inh
COc1cc(C(=O)NCCc2sc(-c3cccc(F)c3)nc2C)cc(OC)c1OC,?,12µM*,4%,.,9.2µM*,7%
Cc1ccc(S(=O)(=O)N2CCN(c3nc(-n4ccnc4)nc4ccccc34)CC2)cc1,.,-17%,.,.,-17%,.
COc1ccc(OCC(=O)Nc2nc3c(s2)CCCC3)cc1,-7%,?,9%,-20%,?,-7%
ONCc1ccccc1,-2%,.,-1%,.,.,-2%
COc1ccc(C2/C=C\CN([S+](=O)([O-])c3ccc4ccccc4c3)C(C)C(=O)N2Cc2ccc(F)cc2)cc1 (stereo not given),.,.,7%,.,.,-7%
O=C(NCCc1ccccc1)c1cc(Sc2ccc(F)cc2F)nc2ccccc12,-1%,?,3%,.,?,13%
CCNC(=O)c1ccc2nc(Cc3ccccc3)oc2c1,2%,?,-1%,.,?,-3%
CCc1noc(C)c1C(=O)N1CCSC1=Nc1cccc(Cl)c1C,-11%,23µM*,2%,5%,?,?
COc1ccc(S(=O)(=O)N2CCN(CCCOc3ccc(F)cc3)CC2)cc1OC,-6%,21µM*,0%,-5%,?,-6%
CCOc1cccc(C2c3c(oc4ccc(F)cc4c3=O)C(=O)N2c2cc(C)ccn2)c1 (stereo not given),14%,23µM*,0%,.,16µM*,-5%
Cc1csc(NC(=O)CSc2nsc(SCC(=O)Nc3nc(C)cs3)c2C#N)n1,-10%,13µM*,6%,-13%,16µM*,16%
O=C(O)c1cccc(NC(=S)NC(=O)c2ccc(-c3ccc(Cl)cc3)o2)c1,-28%,1%,.,?,7%,-5%
COc1ccc(CN2CCOc3c(cc(-c4ccc(OC)nn4)cc3OC)C2)c(O)c1,.,-12%,.,.,-9%,.
COC(=O)c1cc(-c2c(C)oc3cc(OC(C)C)ccc3c2=O)c(C)o1,-2%,15µM*,2%,-3%,15µM*,-9%

# From PubChem
